Results filed as inconclusive are left out. A call without a number means that no potency is given here. Calls of active or inactive are those of the source. Calls follow the shape of the dose curve; as a rule, active = well fitted cell-killing curve with a large enough effect; inconclusive = small, poorly fitted or top-dose-only effect, or effect the other way; inactive = no such curve, though single readings can be large or run the other way.

The record followed here is PubChem BioAssay AID1345085 (National Center for Advancing Translational Sciences (NCATS), 2018).
Potency is read from the fitted curve at half-maximal effect.

The test system of this assay is CAOV3. Put plainly: Confirmatory qHTS for gynecologic anti-cancer compounds from libraries of approved drugs and bioactive compounds. Also: nearly all actives have a fitted effect of over 55% in size. Particulars: gynecologic cancer cell panel viability, ATPlite luminescence, 48 h; series mostly up to 57.6 µM. In outline:
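Viability is measured as ATP-dependent luciferase light using ATPlite, read 15 min after reagent addition at room temperature. Compounds, in DMSO, span 57.5 uM down to 0.977 nM over 11 threefold steps for 48 h.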
Take `COc1c(C)c2c(c(O)c1C/C=C(\C)CCC(=O)O)C(=O)OC2`: the Potency result is “inactive”.

Turning to `Cc1nc(Nc2n[nH]c3c2CN(C(=O)NC(CN(C)C)c2ccccc2)C3(C)C)c2sccc2n1` (centres undefined), the Potency was 0.306 µM (active).

On to `CN1C2CCC1CC(OC(=O)[C@H](CO)c1ccccc1)C2` (some centres undefined), for which the Potency entry is “inactive”.

`Cc1csc(NC(=O)c2sc3nc4c(c(C(F)(F)F)c3c2N)CCC4)n1`: the Potency is 1.72 µM (active).

On to `CN1CCN(c2cccc(Nc3nc4c(-c5ccc(S(C)(=O)=O)cc5)cccn4n3)c2)CC1`, for which the Potency was 27.3 µM (active).

Regarding `COc1ccc(-c2cc3nccn3c(Nc3ncccc3C(N)=O)n2)cc1OC`, the Potency entry was “inactive”.

Turning to `Nc1ncn([C@@H]2O[C@H](CO)[C@@H](O)[C@H]2O)c(=O)n1`, the Potency entry was “inactive”.

`Nc1ccc(-c2ccc3ncc4ccc(=O)n(-c5cccc(C(F)(F)F)c5)c4c3c2)cn1`: the Potency is 3.43 µM (active).

Take `COc1ccc(OC)c(-c2nnc3ccc(-c4ccc(OC)c(O[C@@H]5CCOC5)c4)nn23)c1`: the Potency was 8.63 µM (active).

Regarding `Cn1cnc2c(F)c(Nc3ccc(Br)cc3F)c(C(=O)NOCCO)cc21`, the Potency result was “inactive”.

As for `CN(C)C1CCN(C(=O)c2ccc(NC(=O)Nc3nc(N4CCOCC4)nc(N4CCOCC4)n3)cc2)CC1`, the Potency was 0.611 µM (active).

Consider `Cc1ccc(C(N)=O)cc1Nc1nccc(-c2cn(C(C)C)c3cnccc23)n1`, for which the Potency was 17.2 µM (active).

As to `COc1c(C)c2c(c(O)c1C/C=C(\C)CCC(=O)OCCN1CCOCC1)C(=O)OC2`, the Potency result was “inactive”.

`CC(=O)Nc1cccc(-n2c(=O)n(C3CC3)c(=O)c3c(Nc4ccc(I)cc4F)n(C)c(=O)c(C)c32)c1`: the Potency entry was “inactive”.
